Hit rate of the full screen: of about 200,000 compounds, about 18,000 (9%) were called active. No stated cut-off is given here; in the data, active means inhibition above about 50%; inactive means the rest. The sample as a whole holds a higher share of actives than the screen did.
test: antileishmanial activity against promastigotes – primary screen (AID 1063); conditions: Leishmania major promastigotes, resazurin fluorescence viability; at 10 µM; active compounds read high;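 further: promastigotes grown with compound for 44 hours at 28 °C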

| SMILES | inhibition |
| --- | --- |
| c1ccc(CC2CCN(c3nc4ccccc4n4cnnc34)CC2)cc1 | 64.6% (active) |
| O=[N+]([O-])c1cc(Br)c(O)c(/C=N/Nc2nc3ccccc3s2)c1 | -6.02% (inactive) |
| O=C(NCCN1CCOCC1)c1cc(Sc2cccc(Cl)c2)nc2ccccc12 | 1.33% (inactive) |
| c1ccc(-n2nnnc2-c2cccnc2)cc1 | -7.89% (inactive) |
| COc1ccc([N+](=O)[O-])cc1C1NN=C(c2cccc3ccccc23)S1 (centres undefined) | -6.23% (inactive) |
| Cc1ccc2nc(-c3cccnc3)c(NC3CCCC3)n2c1 | 63.7% (active) |
| Cc1ccc2nc(Nc3ncc4c(n3)CC(C)(C)CC4=O)nc(C)c2c1 | 9.71% (inactive) |
| Cc1cc(=O)[nH]c(N/N=C/c2c(C)nn(-c3ccccc3Cl)c2Cl)n1 | -2.53% (inactive) |
| CC(=O)c1cccc(NC(=O)[C@@H](NC(N)=O)C(C)C)c1 | 6.23% (inactive) |
| O=C(O)CSc1nnc(-c2ccc3c(c2)OCO3)n1-c1ccccc1 | -2.94% (inactive) |
| CN1CCN(CCCNC(=O)c2cc3c(=O)oc4ccccc4c3s2)CC1 | 0.79% (inactive) |
| Cc1nn(-c2ccccc2)c(Cl)c1/C=C/C(=O)c1ccc(O)cc1 | 44.1% (inactive) |
| Cc1cccc(OCC(=O)Nc2ccccc2F)c1 | 8.74% (inactive) |
| S=c1[nH]nc(-c2ccccc2)n1/N=C/c1c[nH]c2ccccc12 | 54.7% (active) |
| COc1ccc(F)cc1C(=O)C1CCCN(C(=O)CCc2ccccn2)C1 (centres undefined) | -6.74% (inactive) |
| CC(C)C(=O)Nc1c(O)c2ccccc2[nH]c1=O | -11.4% (inactive) |
| CCCCN(CC)C(=S)Nc1ccc2nc3n(c(=O)c2c1)CCCCC3 | 55.5% (active) |
| Cc1nn(CC(=O)Nc2ccc(C#N)cc2)c(C)c1[N+](=O)[O-] | -6.73% (inactive) |
| O=C(Nc1nnc(Cc2ccc(Cl)cc2)s1)c1cccnc1 | -10.8% (inactive) |
| COc1ccc(/C=C(/NC(=O)c2ccc(C)cc2)c2nc3ccccc3[nH]2)cc1OC | 16.1% (inactive) |
| CC1=C/C(=N\S(=O)(=O)c2ccccc2)C(C(C)C)=CC1=O | -0.21% (inactive) |
| CCN(C(=O)COC(=O)c1cc(S(=O)(=O)N2CCc3ccccc32)ccc1OC)C1CCS(=O)(=O)C1 (centres undefined) | -4.24% (inactive) |
| O=C(c1snnc1-c1ccccc1)N1CCOCC1 | -3.05% (inactive) |
| Cc1nc2ccccc2c2oc(C(=O)NCCCN3CCC(C)CC3)cc12 | 24% (inactive) |
| O=C1COc2ccc(C(=O)COC(=O)c3cccnc3Cl)cc2N1 | 11% (inactive) |

| SMILES | inhibition |
| --- | --- |
| CN(C(=O)CSc1nnc(Nc2ccccc2)s1)C1CCS(=O)(=O)C1 (centres undefined) | -3.39% (inactive) |
| COCCn1c(C)cc(C(=O)COC(=O)/C=C/c2cccc(OC)c2)c1C | 0.63% (inactive) |
| COc1ccc(Br)cc1CN1CCN(C(=O)c2cccc(OC)c2OC)CC1 | 0.16% (inactive) |
| O=C(CSc1ccc([N+](=O)[O-])cn1)Nc1ccc(N2CCOCC2)cc1 | -2.33% (inactive) |
| CCNc1ccc(C(=O)OCC(=O)N2c3ccccc3NC(=O)C2(C)C)cc1[N+](=O)[O-] | 54.4% (active) |
| O=C(O)c1ccc(NC(=O)C2CCCCC2)cc1 | -6.65% (inactive) |
| CN(C)CCOc1cccc(Br)c1 | -3.33% (inactive) |
| O=C(CC1SC(=Nc2ccccc2F)N(CCN2CCOCC2)C1=O)Nc1ccc(F)cc1F (centres undefined) | 50.8% (active) |
| Cc1cccc(N2CCN(C(=O)c3cnn4c(C(F)F)cc(-c5ccccc5)nc34)CC2)c1C | 90.6% (active) |
| O=C(CNC(=O)COc1ccccc1)NCCc1ccccn1 | -2.06% (inactive) |
| Cc1ccc(-c2nc(C#N)c(NCCCn3ccnc3)o2)cc1 | 2.16% (inactive) |
| CCOC(=O)C1CCN(CCC(=O)Nc2cccc(C)c2)CC1 | 92.7% (active) |
| Cc1cccn2c(CN(C)C3CCCc4ccccc43)c(C(=O)N3CCOCC3)nc12 (centres undefined) | 7.87% (inactive) |
| O=C(CSc1c2c(nc3ccc(Cl)cc13)CCCC2)NCc1ccco1 | 39.9% (inactive) |
| CCCNC(=S)N1CCC(NC(=O)C23CC4CC(CC(C4)C2)C3)CC1 | -3.43% (inactive) |
| N#CC1=C(N)N(c2ccccc2)C2=C(C(=O)CCC2)C1c1ccccc1 (centres undefined) | 69.2% (active) |
| COc1ccc(-c2cc(C(=O)NCCCn3ccnc3)no2)cc1 | 36.3% (inactive) |
| CC(=O)Nc1ccc(Sc2ccccc2C(=O)N2CCCC2)cn1 | -4.22% (inactive) |
| Cc1ccc(Cl)cc1NC(=O)c1ccccn1 | -2.2% (inactive) |
| Cc1ccc(OCc2n[nH]c(=S)n2-c2ccc(C)cc2)cc1 | 1.58% (inactive) |
| O=C(Cn1cc(/C=N/NC(=O)c2cccc(C(F)(F)F)c2)c2ccccc21)Nc1ccc(F)cc1 | 6.06% (inactive) |
| Cc1cc(C)cc(NC(=O)N2CCCCCCC2)c1 | 9.55% (inactive) |
| CC(=O)Nc1nc2ccccc2n1Cc1ccc(C)cc1 | 88.6% (active) |
| Cc1onc(-c2ccccc2)c1C(=O)N1CCOCC1 | 0.76% (inactive) |

Source: PubChem BioAssay AID1063 (University of Pittsburgh Molecular Library Screening Center, 2008)
